The full data set covers some 8,800 targets. This sample favours those with a hit. About 0.5% of all pairs of compound and target were hits.
Compound: CCN(CCCOc1ccc2c(Nc3cc(CC(=O)Nc4cccc(F)c4)[nH]n3)ncnc2c1)CCOP(=O)(O)O [barasertib]
Assay: log2 fold change, soluble protein after heating vs DMSO (PISA); higher = thermal stabilisation; K562 lysate, 10 uM; active = over 0.2 and 3.5 SD of the protein, either way, in both replicates (recomputed)
Summary of the method: (§1)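 Following dounce homogenisation of K562 pellets in PBS pH 7.4 with 1 mM MgCl2, crude extract at 1 mg/mL protein was incubated for 30 min with 10 μM compound. Aliquots were then heated for 3 min over 48°C-58°C and pooled, NP-40 was added to 0.5% at 4°C, and soluble protein was recovered as the supernatant at 21,000xg for 90 min. Channel-sum-equalised TMTpro 16plex LC-MS/MS quantified this protein. Each value, from duplicates, is a log-two fold change in thermal stability relative to solvent controls.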

Chain of UniProt P49918 (P49918 whole entry, looked up): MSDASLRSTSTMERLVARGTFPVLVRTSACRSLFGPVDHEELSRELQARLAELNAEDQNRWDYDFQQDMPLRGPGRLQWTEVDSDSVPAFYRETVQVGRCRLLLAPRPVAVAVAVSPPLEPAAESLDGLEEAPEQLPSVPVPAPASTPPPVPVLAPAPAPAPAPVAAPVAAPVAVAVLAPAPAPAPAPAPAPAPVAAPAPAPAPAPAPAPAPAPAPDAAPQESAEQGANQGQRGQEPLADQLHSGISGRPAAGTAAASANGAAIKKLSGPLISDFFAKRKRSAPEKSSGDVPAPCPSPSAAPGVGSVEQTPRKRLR
Chain of UniProt Q9NXV6 (Q9NXV6 whole entry, looked up): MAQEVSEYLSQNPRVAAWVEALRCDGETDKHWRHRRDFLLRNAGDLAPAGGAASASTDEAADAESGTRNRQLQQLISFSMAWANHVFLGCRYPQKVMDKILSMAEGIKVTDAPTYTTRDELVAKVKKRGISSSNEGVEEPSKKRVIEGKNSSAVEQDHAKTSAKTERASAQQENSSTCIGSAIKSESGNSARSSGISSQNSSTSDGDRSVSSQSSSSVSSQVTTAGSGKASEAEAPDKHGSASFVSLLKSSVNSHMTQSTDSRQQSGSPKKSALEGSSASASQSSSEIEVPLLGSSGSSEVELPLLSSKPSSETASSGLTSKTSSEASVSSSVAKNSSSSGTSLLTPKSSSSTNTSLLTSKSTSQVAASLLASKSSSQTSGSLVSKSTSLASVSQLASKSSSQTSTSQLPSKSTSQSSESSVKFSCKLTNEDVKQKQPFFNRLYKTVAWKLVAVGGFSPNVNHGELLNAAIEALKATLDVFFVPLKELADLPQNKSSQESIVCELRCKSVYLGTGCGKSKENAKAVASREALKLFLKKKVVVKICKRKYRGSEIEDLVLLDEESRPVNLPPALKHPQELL
Chain of UniProt Q7L2Z9 (Q7L2Z9 whole entry, looked up): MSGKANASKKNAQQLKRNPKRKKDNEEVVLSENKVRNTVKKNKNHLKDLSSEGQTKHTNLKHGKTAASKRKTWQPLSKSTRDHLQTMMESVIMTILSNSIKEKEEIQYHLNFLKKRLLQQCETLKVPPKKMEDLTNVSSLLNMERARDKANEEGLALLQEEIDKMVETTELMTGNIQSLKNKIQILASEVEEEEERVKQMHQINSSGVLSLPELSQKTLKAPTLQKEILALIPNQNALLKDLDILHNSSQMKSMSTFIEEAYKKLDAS
Chain of UniProt Q9ULG6 (Q9ULG6 whole entry, looked up): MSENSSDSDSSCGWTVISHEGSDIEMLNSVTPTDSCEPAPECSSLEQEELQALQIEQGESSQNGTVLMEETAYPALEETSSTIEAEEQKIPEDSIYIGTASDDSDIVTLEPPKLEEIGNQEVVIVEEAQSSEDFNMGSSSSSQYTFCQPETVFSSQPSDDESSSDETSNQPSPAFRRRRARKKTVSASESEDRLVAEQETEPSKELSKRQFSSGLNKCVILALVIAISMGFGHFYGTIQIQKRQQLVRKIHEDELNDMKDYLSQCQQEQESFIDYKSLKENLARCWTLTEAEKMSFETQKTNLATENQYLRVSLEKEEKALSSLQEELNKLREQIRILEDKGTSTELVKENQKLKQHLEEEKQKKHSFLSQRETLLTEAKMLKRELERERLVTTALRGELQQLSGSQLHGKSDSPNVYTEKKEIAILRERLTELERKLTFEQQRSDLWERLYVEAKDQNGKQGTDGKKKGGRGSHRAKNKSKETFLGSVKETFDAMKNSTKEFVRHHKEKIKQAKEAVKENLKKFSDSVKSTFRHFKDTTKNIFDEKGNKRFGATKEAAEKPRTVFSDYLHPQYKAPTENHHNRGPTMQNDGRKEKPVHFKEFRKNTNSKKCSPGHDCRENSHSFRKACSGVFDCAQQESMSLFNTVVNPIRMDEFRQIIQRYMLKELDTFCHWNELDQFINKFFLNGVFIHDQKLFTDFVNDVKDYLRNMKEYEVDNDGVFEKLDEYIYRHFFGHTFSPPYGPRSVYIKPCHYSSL
Chain of UniProt Q9Y487 (Q9Y487 whole entry, looked up): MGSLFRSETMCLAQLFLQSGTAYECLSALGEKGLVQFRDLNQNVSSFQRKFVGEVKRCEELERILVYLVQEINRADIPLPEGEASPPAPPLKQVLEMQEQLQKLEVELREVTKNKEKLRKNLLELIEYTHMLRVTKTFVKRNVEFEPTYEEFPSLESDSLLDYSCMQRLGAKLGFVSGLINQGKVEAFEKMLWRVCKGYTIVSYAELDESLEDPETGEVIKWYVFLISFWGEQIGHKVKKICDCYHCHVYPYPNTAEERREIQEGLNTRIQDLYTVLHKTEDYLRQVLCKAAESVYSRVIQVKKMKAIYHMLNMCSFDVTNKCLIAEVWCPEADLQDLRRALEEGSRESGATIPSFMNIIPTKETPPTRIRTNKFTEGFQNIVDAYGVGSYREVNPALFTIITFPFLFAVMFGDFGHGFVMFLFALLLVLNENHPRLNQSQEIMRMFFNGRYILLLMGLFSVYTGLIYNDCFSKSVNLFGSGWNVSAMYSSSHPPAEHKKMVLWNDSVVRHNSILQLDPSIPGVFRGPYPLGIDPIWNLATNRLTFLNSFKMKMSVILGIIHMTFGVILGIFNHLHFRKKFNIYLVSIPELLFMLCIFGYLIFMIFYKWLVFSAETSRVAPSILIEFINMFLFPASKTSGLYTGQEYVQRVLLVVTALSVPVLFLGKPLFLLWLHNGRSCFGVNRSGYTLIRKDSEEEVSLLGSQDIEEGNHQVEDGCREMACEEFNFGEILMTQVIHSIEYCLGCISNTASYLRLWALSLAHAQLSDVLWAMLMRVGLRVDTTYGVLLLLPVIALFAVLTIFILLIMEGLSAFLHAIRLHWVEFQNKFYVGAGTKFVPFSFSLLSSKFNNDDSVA
Chain of UniProt Q9HD20 (Q9HD20 whole entry, looked up): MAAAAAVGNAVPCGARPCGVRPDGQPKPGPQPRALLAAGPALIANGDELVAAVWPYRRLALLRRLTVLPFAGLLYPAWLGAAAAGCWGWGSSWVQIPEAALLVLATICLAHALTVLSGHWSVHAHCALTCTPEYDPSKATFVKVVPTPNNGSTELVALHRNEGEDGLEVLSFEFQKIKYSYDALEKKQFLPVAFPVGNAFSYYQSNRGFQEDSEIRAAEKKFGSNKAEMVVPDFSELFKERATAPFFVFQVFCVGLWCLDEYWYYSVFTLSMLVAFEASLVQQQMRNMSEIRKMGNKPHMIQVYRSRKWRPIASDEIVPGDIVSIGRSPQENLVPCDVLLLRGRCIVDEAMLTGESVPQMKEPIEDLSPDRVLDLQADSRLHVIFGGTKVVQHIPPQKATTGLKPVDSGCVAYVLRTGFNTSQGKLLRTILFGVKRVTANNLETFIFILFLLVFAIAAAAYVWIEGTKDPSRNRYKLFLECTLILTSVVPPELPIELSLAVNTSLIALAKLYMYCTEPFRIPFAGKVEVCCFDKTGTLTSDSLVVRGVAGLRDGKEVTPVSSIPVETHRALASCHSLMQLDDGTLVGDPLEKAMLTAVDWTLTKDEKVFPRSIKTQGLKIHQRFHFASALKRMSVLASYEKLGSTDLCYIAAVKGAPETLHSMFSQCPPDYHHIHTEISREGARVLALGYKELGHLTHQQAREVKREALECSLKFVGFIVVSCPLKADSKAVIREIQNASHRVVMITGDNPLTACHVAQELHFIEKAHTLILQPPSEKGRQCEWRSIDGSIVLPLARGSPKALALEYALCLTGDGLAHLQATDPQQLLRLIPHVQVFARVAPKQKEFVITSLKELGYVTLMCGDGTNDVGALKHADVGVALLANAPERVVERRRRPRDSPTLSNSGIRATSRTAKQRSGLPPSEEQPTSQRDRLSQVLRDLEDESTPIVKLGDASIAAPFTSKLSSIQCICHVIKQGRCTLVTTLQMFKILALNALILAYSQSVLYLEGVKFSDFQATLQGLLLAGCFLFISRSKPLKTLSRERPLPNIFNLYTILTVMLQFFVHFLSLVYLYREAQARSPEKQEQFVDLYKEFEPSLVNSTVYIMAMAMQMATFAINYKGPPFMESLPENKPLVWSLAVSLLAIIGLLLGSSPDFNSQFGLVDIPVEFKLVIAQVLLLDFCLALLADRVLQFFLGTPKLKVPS
Chain of UniProt P51946 (P51946 whole entry, looked up): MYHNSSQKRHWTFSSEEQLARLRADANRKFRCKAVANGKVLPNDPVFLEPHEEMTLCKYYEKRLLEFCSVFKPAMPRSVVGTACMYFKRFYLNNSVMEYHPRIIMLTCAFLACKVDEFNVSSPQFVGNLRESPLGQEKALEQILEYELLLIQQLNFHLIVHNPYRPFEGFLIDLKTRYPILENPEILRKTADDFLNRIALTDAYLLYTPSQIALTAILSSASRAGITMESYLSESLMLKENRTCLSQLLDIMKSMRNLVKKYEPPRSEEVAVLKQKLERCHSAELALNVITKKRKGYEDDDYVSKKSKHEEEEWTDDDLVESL
Chain of UniProt P83916 (P83916 whole entry, looked up): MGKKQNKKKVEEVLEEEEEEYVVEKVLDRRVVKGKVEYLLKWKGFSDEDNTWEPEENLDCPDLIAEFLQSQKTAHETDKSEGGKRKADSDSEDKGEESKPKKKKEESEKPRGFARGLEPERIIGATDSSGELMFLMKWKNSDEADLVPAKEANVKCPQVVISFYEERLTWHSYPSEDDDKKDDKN
Chain of UniProt Q9Y2V2 (Q9Y2V2 whole entry, looked up): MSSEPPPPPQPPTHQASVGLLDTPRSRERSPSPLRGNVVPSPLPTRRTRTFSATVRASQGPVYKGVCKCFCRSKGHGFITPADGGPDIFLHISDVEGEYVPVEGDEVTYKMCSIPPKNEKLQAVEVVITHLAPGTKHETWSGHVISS
Chain of UniProt Q9UL45 (Q9UL45 whole entry, looked up): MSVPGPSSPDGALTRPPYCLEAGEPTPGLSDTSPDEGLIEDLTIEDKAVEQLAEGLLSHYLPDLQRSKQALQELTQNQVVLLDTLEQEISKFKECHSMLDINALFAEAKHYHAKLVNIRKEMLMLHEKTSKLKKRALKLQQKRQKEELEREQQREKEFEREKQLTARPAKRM

| Target | log2 fold change |
| --- | --- |
| CENPQ (UniProt Q7L2Z9) | 0.038 (inactive) |
| CD63 (UniProt P08962) | 0.037 (inactive) |
| CARS isoform 3 (UniProt P49589) | -0.032 (inactive) |
| CCNC (UniProt P24863) | -0.026 (inactive) |
| CBFA2T3 (UniProt O75081) | -0.055 (inactive) |
| BUB1B isoform 3 (UniProt O60566) | 0.03 (inactive) |
| CES2 isoform 4 (UniProt O00748) | -0.052 (inactive) |
| CDC123 (UniProt O75794) | 0.04 (inactive) |
| CCDC85B (UniProt Q15834) | -0.047 (inactive) |
| CARD9 (UniProt Q9H257) | 0.008 (inactive) |
| CANX isoform 2 (UniProt P27824) | -0.015 (inactive) |
| CDKN2AIP (UniProt Q9NXV6) | -0.028 (inactive) |
| AURKA (UniProt O14965) | 0.763 (active) |
| CDC42BPA isoform 6 (UniProt Q5VT25) | -0.006 (inactive) |
| ATG13 isoform 2 (UniProt O75143) | 0.024 (inactive) |
| CARHSP1 (UniProt Q9Y2V2) | 0.024 (inactive) |
| CCAR2 (UniProt Q8N163) | -0.047 (inactive) |
| ATP6V0A2 (UniProt Q9Y487) | 0.037 (inactive) |
| CCPG1 isoform 5 (UniProt Q9ULG6) | 0.034 (inactive) |
| CCNB1 (UniProt P14635) | 0.019 (inactive) |

| Target | log2 fold change |
| --- | --- |
| CCNH (UniProt P51946) | -0.035 (inactive) |
| BCAR1 isoform 6 (UniProt P56945) | 0.015 (inactive) |
| CDAN1 (UniProt Q8IWY9) | 0.014 (inactive) |
| CDK13 (UniProt Q14004) | -0.061 (inactive) |
| CFDP1 (UniProt Q9UEE9) | -0.066 (inactive) |
| ATP11A (UniProt P98196) | 0.006 (inactive) |
| BCKDK (UniProt O14874) | -0.028 (inactive) |
| BLOC1S6 (UniProt Q9UL45) | -0.012 (inactive) |
| CBX1 (UniProt P83916) | -0.075 (inactive) |
| CDC7 (UniProt O00311) | -0.005 (inactive) |
| C19orf54 (UniProt Q5BKX5) | 0.002 (inactive) |
| C8orf37 (UniProt Q96NL8) | -0.062 (inactive) |
| CDK2 (UniProt P24941) | -0.01 (inactive) |
| CEP76 (UniProt Q8TAP6) | 0.085 (inactive) |
| CDK11B (UniProt P21127) | 0.022 (inactive) |
| CASC4 (UniProt Q6P4E1) | -0.02 (inactive) |
| CCDC32 isoform 2 (UniProt Q9BV29) | 0.351 (inactive) |
| BCR (UniProt P11274) | -0.021 (inactive) |
| ATP13A1 (UniProt Q9HD20) | -0.006 (inactive) |
| CDKN1C (UniProt P49918) | -0.041 (inactive) |

Compound: CC[C@@H]1C(=O)N(C)c2cnc(Nc3ccc(C(=O)NC4CCN(C)CC4)cc3OC)nc2N1C1CCCC1
Assay: as above
Summary of the method: as §1

| Target | log2 fold change |
| --- | --- |
| CENPQ (UniProt Q7L2Z9) | -0.023 (inactive) |
| CD63 (UniProt P08962) | -0.036 (inactive) |
| CARS isoform 3 (UniProt P49589) | -0.01 (inactive) |
| CCNC (UniProt P24863) | -0.017 (inactive) |
| CBFA2T3 (UniProt O75081) | 0.003 (inactive) |
| BUB1B isoform 3 (UniProt O60566) | -0.012 (inactive) |
| CES2 isoform 4 (UniProt O00748) | -0.012 (inactive) |
| CDC123 (UniProt O75794) | -0.12 (inactive) |
| CCDC85B (UniProt Q15834) | 0.086 (inactive) |
| CARD9 (UniProt Q9H257) | 0.068 (inactive) |
| CANX isoform 2 (UniProt P27824) | 0.061 (inactive) |
| CDKN2AIP (UniProt Q9NXV6) | 0.082 (inactive) |
| AURKA (UniProt O14965) | -0.062 (inactive) |
| CDC42BPA isoform 6 (UniProt Q5VT25) | -0.111 (inactive) |
| ATG13 isoform 2 (UniProt O75143) | 0.036 (inactive) |
| CARHSP1 (UniProt Q9Y2V2) | 0.033 (inactive) |
| CCAR2 (UniProt Q8N163) | -0.01 (inactive) |
| ATP6V0A2 (UniProt Q9Y487) | 0.071 (inactive) |
| CCPG1 isoform 5 (UniProt Q9ULG6) | 0.066 (inactive) |
| CCNB1 (UniProt P14635) | 0.03 (inactive) |

| Target | log2 fold change |
| --- | --- |
| CCNH (UniProt P51946) | 0.036 (inactive) |
| BCAR1 isoform 6 (UniProt P56945) | -0.065 (inactive) |
| CDAN1 (UniProt Q8IWY9) | -0.093 (inactive) |
| CDK13 (UniProt Q14004) | 0.002 (inactive) |
| CFDP1 (UniProt Q9UEE9) | 0.025 (inactive) |
| ATP11A (UniProt P98196) | 0.019 (inactive) |
| BCKDK (UniProt O14874) | 0.203 (inactive) |
| BLOC1S6 (UniProt Q9UL45) | 0.013 (inactive) |
| CBX1 (UniProt P83916) | 0.028 (inactive) |
| CDC7 (UniProt O00311) | 0.039 (inactive) |
| C19orf54 (UniProt Q5BKX5) | -0.043 (inactive) |
| C8orf37 (UniProt Q96NL8) | 0.058 (inactive) |
| CDK2 (UniProt P24941) | -0.059 (inactive) |
| CEP76 (UniProt Q8TAP6) | -0.093 (inactive) |
| CDK11B (UniProt P21127) | -0.087 (inactive) |
| CASC4 (UniProt Q6P4E1) | 0.009 (inactive) |
| CCDC32 isoform 2 (UniProt Q9BV29) | -0.041 (inactive) |
| BCR (UniProt P11274) | -0.062 (inactive) |
| ATP13A1 (UniProt Q9HD20) | 0.023 (inactive) |
| CDKN1C (UniProt P49918) | 0.027 (inactive) |

Reference: the supplement of paper PMC10849652
